Source: PubChem (National Center for Advancing Translational Sciences (NCATS))
Shown are actives, neighbours in structure and some others; about 2.1% of the full set was active somewhere.
TSG101-PTAP inh: blocks PTAP/TSG101 interaction to inhibit HIV-1 budding; Q99816; Fluorescence polarization, FITC-PTAP peptide / Tsg101 binding; Potency, µM (top dose mostly 115 µM), for the others: at the top dose activity change, negative = inhibition, hits mostly inhibitors; 340,000 tested, under 10 active; AID 493005; active = well fitted inhibition curve with a large enough effect in the main read-out, with a control signal flat, not every such curve was filed as active; inconclusive = small, poorly fitted or top-dose-only effect, or effect the other way, or a change in a side signal; inactive = no such curve, though single readings can be large or run the other way; note: % of control where 0% means no effect
Target sequence (Q99816 whole entry, looked up): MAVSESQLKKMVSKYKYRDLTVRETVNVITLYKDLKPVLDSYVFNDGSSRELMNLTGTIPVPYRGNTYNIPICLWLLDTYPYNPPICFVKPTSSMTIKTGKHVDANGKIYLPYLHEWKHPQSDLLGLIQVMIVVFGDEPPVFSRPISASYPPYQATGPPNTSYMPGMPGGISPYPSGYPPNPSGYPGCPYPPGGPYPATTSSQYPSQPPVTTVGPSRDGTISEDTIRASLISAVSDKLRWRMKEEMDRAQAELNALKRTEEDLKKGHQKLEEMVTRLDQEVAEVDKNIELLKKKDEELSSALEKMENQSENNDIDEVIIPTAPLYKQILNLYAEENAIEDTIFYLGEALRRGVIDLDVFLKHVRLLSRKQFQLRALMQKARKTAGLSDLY
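Fluorescence anisotropy tracks displacement of a FITC-tagged PTAP peptide (50 nM) from the Tsg101 binding domain (10 uM), following a 20 min room-temperature incubation at pH 7.5.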
aSyn yeast inh: alpha-synuclein toxicity inhibition in yeast | Yeast expressing alpha-synuclein, growth rescue, BacTiter-Glo, 24 h | Potency, µM (highest dose often 46.1 µM), without a hit: at the top dose growth rescue (activation), hits mostly activators | hit rate 0.14% among 370,000; note: % of control where 0% means no effect; nearly all actives have a fitted effect of over 65% in size
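Screening used galactose-induced yeast with toxic alpha-synuclein levels, exposed to compound for 24 hr at 30 deg C. Cell growth, read with BacTiter-Glo luminescence, gave the measured signal.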
FUS suppressor: FUS proteinopathy suppression in yeast; hit rate 0.24% among 390,000; Potency, µM (top dose mostly 76.6 µM), usual class: activators; S. cerevisiae FUS-expressing, growth rescue, OD600, 24 h; AID 1347120;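 note: plate controls were DMSO vehicle for no effect and reference control for full effect; nearly all actives have a fitted effect of over 55% in size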
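Quantitative HTS measuring growth restoration of FUS-toxic yeast. Galactose-induced cells (OD 0.005) were exposed 24hr at 30C to compounds at several concentrations, then absorbance at 600 nm was recorded.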
TDP-43 yeast inh: rescues yeast growth from TDP-43 toxicity. hit rate 1.8% among 410,000. AID 652104. TDP-43 expressing yeast growth rescue, BacTiter-Glo, 24 h. Potency, µM (series often up to 46.1 µM), for inactives: at the highest dose growth rescue (activation), actives largely listed as activators; note: % of control where 0% means no effect; nearly all actives have a fitted effect of over 50% in size
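Cell-based yeast growth screen: TDP-43 expression induced in galactose, inoculum OD600=0.02 after raffinose pregrowth to mid-log. Read-out BacTiter-Glo luminescence at 24 hr, 30 deg C; inhibition of toxicity seen as signal increase.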
Abeta yeast res: restores growth of yeast expressing A-beta42 peptide; yeast expressing A-beta42, growth rescue, OD600, 48 h; response scale: 0% DMSO, 100% iron-clioquinol control; Potency, µM (titrated, usually from 46.1 µM), usual class: activators; hit rate 0.063% among 410,000; AID 1347071; note: nearly all actives have a fitted effect of over 55% in size
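Yeast growth medium received pinned compounds, then yeast cells expressing toxic A-beta were added; plates incubated at 30 C for 48 hr. Growth read as absorbance at 600 nm, normalized to DMSO and equimolar FeCl3 plus clioquinol controls.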
Active calls of the source: *; i = inactive; ? = inconclusive; . = no result shown; [ ] = dose if it differs, or a comment. Unless noted, calls come from the whole dose curve; as a rule, active = well fitted curve in the direction sought with a large enough effect; inconclusive = small, poorly fitted or top-dose-only effect, or another doubt; inactive = no such curve, though single readings can be large; an effect the other way counts as inactive or inconclusive. Potency is the fitted concentration of half-maximal effect.

SMILES | TSG101-PTAP inh | aSyn yeast inh | FUS suppressor | TDP-43 yeast inh | Abeta yeast res
CC(C)[C@H]1COCCS(=O)(=O)N1Cc1cccc(Cl)c1 | 0% | 9% | i | 35µM* | i
COCc1ccccc1C1=CC(=O)C[C@H](c2ccc(OC)cc2)C1 | -3% | 9% | i | 11µM* | i
CCc1ccc(NC(=O)c2ccc3c(=O)n4nc(Nc5ccccc5C)sc4nc3c2)cc1 | . | 1% | i | 18% | i
COc1ccc(-c2cc(C(=O)NCCc3ccc(OC)c(OC)c3)c3ccccc3n2)cc1 | . | . | i | 9% | i
S=C1NC(c2ccccc2)=CC(c2ccccc2)N1 (centres undefined) | -6% | 17% | ? | -25% | 13µM*
Cc1ccc(C)c(NS(=O)(=O)c2cc(C(=O)N3CCc4ccccc4C3)ccc2Cl)c1 | -5% | 16µM* | ? | -30% | i
Cc1ccccc1N1CC(c2nc3ccccc3n2CCC2CCCCC2)CC1=O (centres undefined) | . | . | ? | 22µM* | i
CC(C)n1nnnc1C1c2ccccc2C(=O)N1C1CC1 (centres undefined) | . | 5% | i | 10% | i
O=C(c1ccccc1Cc1ccccc1)N1CCN(S(=O)(=O)c2ccccc2Br)CC1 | -1% | ? | i | 13µM* | i
COc1ccc(-c2cc3c(c4c2ccn4C)C2CCC3O2)cn1 (centres undefined) | . | ? | i | 13µM* | i
CSc1nnc2ccc(-c3ccccn3)nn12 | -1% | -5% | i | 17% | i
C/C(=N\NC(=S)NCc1ccccc1)c1ccc2c(c1)OCCO2 | -1% | -2% | i | 13µM* | i
FC(F)(F)c1nc(Sc2ncccc2C(F)(F)F)n[nH]1 | -2% | -12% | i | 13µM* | i
NC(=O)c1c(N)[nH]c(C(=O)c2ccccc2)c1-c1ccccc1C(F)(F)F | . | . | i | . | .
Cc1ccc(Cl)cc1NC(=O)C(=O)NCC(c1cccnc1)N1CCc2ccccc21 (centres undefined) | . | . | i | ? | i
O=C(c1ccccc1)N1c2nc(-c3ccco3)nn2C2(CCCCC2)[C@@H]2CCCC[C@@H]21 | . | . | i | 3% | i
COc1cccc(N2CC(NC(=O)COc3ccc4ccccc4c3)CC2=O)c1 (centres undefined) | . | . | i | 14µM* | ?
COC(=O)C1=C(C)Nc2nc(-c3ccccc3)nn2C1c1ccc(C)o1 (centres undefined) | -1% | -12% | i | 0% | 11µM*
CCc1ccc(S(=O)(=O)N(C(=O)c2ccncc2)c2ccc3oc(C)c(C(=O)OC)c3c2)cc1 | . | . | i | 20µM* | i
CCCCCCCCN1C(=O)[C@H](CC(=O)N2CCN(C(=O)C3CC3)CC2)C[C@@]2(C(=O)OC)CCCCC=C12 | . | 2% | ? | ? | i
FC(F)(F)c1ccccc1-c1ccc2nncn2c1 | . | 1% | i | 16% | i
CCOC(=O)Nc1ccc(C(=O)/C=C/c2ccccc2)cc1 | 7% | 1% | i | 14µM* | i
CCn1c(C(=O)N2CCC(C(=O)N3CCN(c4ccccn4)CC3)CC2)cc2sccc21 | 0% | 4% | i | 4% | i
CC(C)(C)c1cc2nc(NCc3cccc(Cl)c3)ccn2n1 | . | ? | i | 25µM* | ?
COc1ccc2c(c1)CC=C1C2CCC2(C)C(=O)C(=NO)CC12 (centres undefined) | -4% | 6% | i | 11µM* | i
SMILES | TSG101-PTAP inh | aSyn yeast inh | FUS suppressor | TDP-43 yeast inh | Abeta yeast res
O=C(Nc1ccc2c(c1)CCC2)c1cccc(S(=O)(=O)N2CCN(c3ccccc3)CC2)c1 | -4% | 13% | 14µM* | 12% | i
O=C(Cn1c(=O)oc2cc(S(=O)(=O)N3CCCCCC3)ccc21)Nc1cccc(C(F)(F)F)c1 | . | . | i | -4% | i
CNc1nc2c(c(=O)n(C)c(=O)n2C)n1CC(O)COc1ccc(OC)cc1 (centres undefined) | . | . | i | -10% | i
Cc1ccc(NC(=O)CSc2nnc(-c3ccccc3F)n2-c2ccccc2)c(C)c1 | . | . | i | . | .
Clc1cccc(NCc2nnc(SCc3ccccc3Cl)o2)c1 | -1% | 20µM* | . | 13µM* | i
COc1ccc(-c2nc3scc(CCNS(=O)(=O)c4c(C)cc(C)cc4C)n3n2)cc1OC | . | . | i | 22µM* | i
COc1ccc(-n2ncc3c(N4CCC(C)CC4)ncnc32)cc1 | 0% | -8% | i | 14µM* | i
COc1ccccc1N(CC(O)COc1ccc(C)cc1)S(=O)(=O)c1ccccc1 (centres undefined) | -3% | ? | . | 0% | i
COc1ccc(NC(=O)c2ccccc2OCC(=O)Nc2ccc(Br)cc2)cc1 | . | 2% | . | . | .
CCCN1CCN(C(=O)c2ccc3[nH]c(C)c(C)c3c2)CC1 | . | -2% | i | -1% | i
